Experiment [1] in a line: AP1 Signaling Pathway (AID 357; active = well fitted curve in either direction with a large enough effect, not every such curve was filed as active; also: % is scaled to controls: 0 for no effect and ±100 for the full control effect). The conditions noted are these: ME-180 AP-1-bla reporter, EGF-induced, beta-lactamase ratio, 5 h; at 7.69 µM (top of the series) unless noted. Summed up: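 Read-out was the 460nm/530nm emission ratio (excitation 405nm) after CCF4 loading for 2.5 hours at room temperature. Cells carried an AP-1-driven beta-lactamase reporter, were stimulated with EC50 EGF plus compound for 5 hours, and AC50 values came from titrations.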

The target of experiment [2] is Cytochrome P450 1A2 (Homo sapiens) (UniProt P05177). Briefly: p450-cyp1a2 (AID 410; calls by dose curve; also: potency is read from the fitted curve at half-maximal effect;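 as to activity change, negative = inhibition: -100% = full effect of reference inhibitor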). In short, it runs like this: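 Luminescent readout of luciferin formed from Luciferin-ME by human CYP1A2; data normalized against complete inhibition by 57 uM furafylline. Enzyme 20nM, substrate 100uM at Km, 100mM KPO4 buffer, 60 min reaction at room temperature.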
Cytochrome P450 1A2 (Homo sapiens), sequence (P05177 whole entry, looked up): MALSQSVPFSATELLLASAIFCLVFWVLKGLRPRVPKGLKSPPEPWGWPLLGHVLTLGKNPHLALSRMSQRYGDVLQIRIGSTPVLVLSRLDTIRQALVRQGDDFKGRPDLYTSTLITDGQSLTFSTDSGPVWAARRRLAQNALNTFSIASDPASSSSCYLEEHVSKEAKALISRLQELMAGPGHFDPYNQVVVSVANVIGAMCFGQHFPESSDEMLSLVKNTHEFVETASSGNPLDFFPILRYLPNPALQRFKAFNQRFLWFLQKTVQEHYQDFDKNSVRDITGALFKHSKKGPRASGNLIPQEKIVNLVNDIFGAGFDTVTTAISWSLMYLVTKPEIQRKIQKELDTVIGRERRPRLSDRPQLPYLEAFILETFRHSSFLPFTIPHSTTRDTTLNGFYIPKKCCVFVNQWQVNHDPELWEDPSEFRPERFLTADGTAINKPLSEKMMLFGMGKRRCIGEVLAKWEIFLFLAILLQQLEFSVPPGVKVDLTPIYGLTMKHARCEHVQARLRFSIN
A short description of experiment [3]: NFAT Signaling Pathway (AID 444; active = well fitted curve in either direction with a large enough effect, not every such curve was filed as active;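 also: carbachol stimulus at about its EC50 of 1 µM final; % is scaled to controls: 0 for no effect and ±100 for the full control effect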). Particulars: Jurkat NFAT-bla M1, carbachol, beta-lactamase ratio, 5 h; at 7.69 µM (top of the series) unless noted. In short, it runs like this: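 Read-out: CCF4 FRET ratio (460 nm/530 nm) after 1 h RT dye loading, used for %activity and AC50 from titration series. Cells: Jurkat NFAT-β-lactamase/M1 line, treated with compound plus 1 uM carbachol for 5 h, 37 °C.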

Experiment [4] in a line: Stat Signaling Pathway (AID 446; active = well fitted curve in either direction with a large enough effect, not every such curve was filed as active;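 also: ME-180 cervical cancer cells given 40 pM IL-6 alongside compound; SIE-controlled beta-lactamase reporter measured as 460/530 nm FRET emission ratio; % is scaled to controls: 0 for no effect and ±100 for the full control effect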). The conditions noted are these: ME-180 (cervical carcinoma) SIE beta-lactamase reporter, IL-6 stimulated, 5 h; at 7.69 µM (top of the series) unless noted. Summed up:
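ME-180 cells carrying a SIE-driven beta-lactamase reporter are stimulated with 40 pM IL-6 for 5 h at 37C in the presence of compound. The 460/530 nm FRET substrate ratio is read after 2.5 h at RT. Data are normalised to 300 pM IL-6 and to 125 nM JAK inhibitor controls.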

The target in experiment [5] is Glucocorticoid receptor (Homo sapiens) (UniProt P04150). Put plainly: GR-GFP Redistribution (AID 450;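 active = compounds whose dose series gives a full or clear partial fitted curve of increased nuclear translocation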; also: potency is read from the fitted curve at half-maximal effect). The conditions noted are these: U2OS GR-GFP nuclear translocation, laser cytometry, 2 h.
Glucocorticoid receptor (Homo sapiens), sequence (P04150 whole entry, looked up): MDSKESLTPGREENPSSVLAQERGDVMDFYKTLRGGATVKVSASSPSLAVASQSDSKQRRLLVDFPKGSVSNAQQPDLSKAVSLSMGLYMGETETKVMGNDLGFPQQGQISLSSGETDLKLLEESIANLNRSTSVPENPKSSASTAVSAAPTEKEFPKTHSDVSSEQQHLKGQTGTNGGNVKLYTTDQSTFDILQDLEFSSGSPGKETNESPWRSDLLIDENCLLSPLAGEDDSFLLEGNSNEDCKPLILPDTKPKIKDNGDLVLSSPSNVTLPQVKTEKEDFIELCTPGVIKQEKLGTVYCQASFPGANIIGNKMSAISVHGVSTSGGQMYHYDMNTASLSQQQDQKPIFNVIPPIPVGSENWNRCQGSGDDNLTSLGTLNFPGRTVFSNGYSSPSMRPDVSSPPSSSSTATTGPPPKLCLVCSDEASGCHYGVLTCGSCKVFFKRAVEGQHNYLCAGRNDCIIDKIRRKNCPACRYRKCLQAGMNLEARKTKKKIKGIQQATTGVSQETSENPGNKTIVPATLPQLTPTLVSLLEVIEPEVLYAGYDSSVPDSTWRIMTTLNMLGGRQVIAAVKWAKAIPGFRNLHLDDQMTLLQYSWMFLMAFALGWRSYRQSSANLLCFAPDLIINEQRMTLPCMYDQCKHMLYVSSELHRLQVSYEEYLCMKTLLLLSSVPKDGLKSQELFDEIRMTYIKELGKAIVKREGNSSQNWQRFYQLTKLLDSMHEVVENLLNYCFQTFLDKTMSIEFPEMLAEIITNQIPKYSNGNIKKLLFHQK
The target is the same in experiment [6]. Put plainly: GR-EFC Redistribution (AID 451; calls by dose curve; also: potency is read from the fitted curve at half-maximal effect). The conditions noted are these: CHO-K1 GR-EFC translocation, beta-gal luminescence, 2 h. Summed up:
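Translocation of GR-ED fusion to nuclear EA restores b-gal, read by luminescence after 1 h room-temperature detection. Engineered CHO-K1 biosensor cells, 1,000/well, exposed 2 h at 37 C to titrations up to 46 uM final.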

Experiment [7] addresses Mitogen-activated protein kinase 10 (Mus musculus) (UniProt Q61831). Briefly: JNK3 AlphaScreen Assay (AID 530; active = well fitted curve in either direction with a large enough effect, not every such curve was filed as active;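 also: kinase came from lysate of stimulated human HepG2 cells; signal reports phosphorylation of biotinylated GST-cJun 1-79 at Ser73 with 10 µM ATP; % is scaled to controls: 0 for no effect and ±100 for the full control effect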). Summed up: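 Compound titrations were preincubated 15 minutes at room temperature with substrate, antibody and pre-activated JNK3-containing HepG2 lysate. Reactions were started with 10 uM ATP and stopped with EDTA-containing bead buffer for AlphaScreen detection.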
For orientation: Bead proximity is the source of the signal in Alpha formats.

Experiment [8] deals with Cytochrome P450 3A4 (Homo sapiens) (UniProt P08684). Briefly: qHTS Assay for Inhibitors and Substrates of Cytochrome P450 3A4 (AID 884). Also: nearly all actives have a fitted effect of over 50% in size. Also: potency is read from the fitted curve at half-maximal effect. In short, it runs like this: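 20 nM human CYP3A4 with 25 uM Luciferin-PPXE (at KM) in 200 mM KPO4, preincubated 10 min with compound; NADPH regeneration started a 60 min RT reaction. Luciferin detected by luminescence, normalized to 57 uM ketoconazole as full inhibition.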
Cytochrome P450 3A4 (Homo sapiens), sequence (P08684 whole entry, looked up): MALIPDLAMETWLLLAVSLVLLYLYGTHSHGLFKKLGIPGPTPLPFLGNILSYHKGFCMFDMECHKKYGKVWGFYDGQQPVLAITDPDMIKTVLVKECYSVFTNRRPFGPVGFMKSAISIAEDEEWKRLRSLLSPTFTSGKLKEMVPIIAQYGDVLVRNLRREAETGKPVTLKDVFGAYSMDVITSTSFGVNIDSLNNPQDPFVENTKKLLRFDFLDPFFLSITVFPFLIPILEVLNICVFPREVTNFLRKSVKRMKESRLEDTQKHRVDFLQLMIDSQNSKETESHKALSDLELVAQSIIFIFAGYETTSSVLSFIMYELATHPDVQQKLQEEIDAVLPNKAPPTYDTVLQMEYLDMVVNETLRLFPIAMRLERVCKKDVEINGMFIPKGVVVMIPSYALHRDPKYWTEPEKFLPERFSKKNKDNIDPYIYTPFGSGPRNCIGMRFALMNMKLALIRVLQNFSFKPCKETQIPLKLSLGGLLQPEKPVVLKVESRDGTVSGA
In general terms: Quantitative high-throughput screening tests each substance at several concentrations.

Experiment [9] shares this target. Put plainly: qHTS Assay for Activators of Cytochrome P450 3A4 (AID 885). Also: nearly all actives have a fitted effect of over 65% in size. In short, it runs like this:
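Human CYP3A4 (20 nM) with Luciferin-PPXE at 25 uM (its KM) in 200 mM KPO4; 10 min compound preincubation, then NADPH regeneration and 60 min reaction at RT. Luciferin read by luminescence; normalized to 57 uM ketoconazole full inhibition.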

The nature of experiment [10]: Confirmation and Secondary Assay for Modulators of Hemoglobin Beta Chain Splicing at IVS2 654 locus (AID 910).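 Also: HeLa cells stably carrying EGFP split by mutant beta-globin IVS2-654 intron; per-well total GFP intensity by laser scanning cytometry after 2-day treatment; % of control where 0% means no effect.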 In short, it runs like this:
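Readout: per-well total peak green fluorescence (488 nm ex, 500–520 nm em) from objects 5–250 µm, reflecting correct splicing of an EGFP-654 reporter. Compounds were applied for 2 days at 37 °C to overnight-plated HeLa EGFP-654 cells; controls were DMSO and 500 nM IVS2-654 PNA.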

A short description of experiment [11]: Primary qHTS for small molecule stabilizers of the endoplasmic reticulum resident proteome: Secreted ER Calcium Modulated Protein (SERCaMP) assay (AID 1508630). Also: % is scaled to controls: 0 for no effect and ±100 for the full control effect. In short, it runs like this: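 GLuc-SERCaMP-expressing SH-SY5Y cells, pretreated 16 h with compound, are challenged with thapsigargin to empty ER calcium stores; after 4 h, coelenterazine is added directly to the medium and luminescence is imaged.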

The target of experiment [12] is Rap guanine nucleotide exchange factor 3 (Homo sapiens) (UniProt O95398). Put plainly: Confirmatory qHTS for antagonist of cAMP-regulated guanine nucleotide exchange factor 3 (EPAC1) (AID 1645880). Also: nearly all actives have a fitted effect of over 55% in size. Also: potency is read from the fitted curve at half-maximal effect.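 As to activity, negative = inhibition: plate controls were DMSO only for no effect and full effect of the ATA control for full effect.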 Summed up: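 Nucleotide exchange uses 100 nM EPAC1, 250 nM RAP1B-BODIPY-GDP and 50 uM GDP, with compounds in a concentration-titration series. After 5 min at room temperature, fluorescence (480 nm ex/540 nm em) is read every 5 min for 30 min. Data are normalized to control ATA and DMSO.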
Rap guanine nucleotide exchange factor 3 (Homo sapiens), sequence (O95398 whole entry, looked up): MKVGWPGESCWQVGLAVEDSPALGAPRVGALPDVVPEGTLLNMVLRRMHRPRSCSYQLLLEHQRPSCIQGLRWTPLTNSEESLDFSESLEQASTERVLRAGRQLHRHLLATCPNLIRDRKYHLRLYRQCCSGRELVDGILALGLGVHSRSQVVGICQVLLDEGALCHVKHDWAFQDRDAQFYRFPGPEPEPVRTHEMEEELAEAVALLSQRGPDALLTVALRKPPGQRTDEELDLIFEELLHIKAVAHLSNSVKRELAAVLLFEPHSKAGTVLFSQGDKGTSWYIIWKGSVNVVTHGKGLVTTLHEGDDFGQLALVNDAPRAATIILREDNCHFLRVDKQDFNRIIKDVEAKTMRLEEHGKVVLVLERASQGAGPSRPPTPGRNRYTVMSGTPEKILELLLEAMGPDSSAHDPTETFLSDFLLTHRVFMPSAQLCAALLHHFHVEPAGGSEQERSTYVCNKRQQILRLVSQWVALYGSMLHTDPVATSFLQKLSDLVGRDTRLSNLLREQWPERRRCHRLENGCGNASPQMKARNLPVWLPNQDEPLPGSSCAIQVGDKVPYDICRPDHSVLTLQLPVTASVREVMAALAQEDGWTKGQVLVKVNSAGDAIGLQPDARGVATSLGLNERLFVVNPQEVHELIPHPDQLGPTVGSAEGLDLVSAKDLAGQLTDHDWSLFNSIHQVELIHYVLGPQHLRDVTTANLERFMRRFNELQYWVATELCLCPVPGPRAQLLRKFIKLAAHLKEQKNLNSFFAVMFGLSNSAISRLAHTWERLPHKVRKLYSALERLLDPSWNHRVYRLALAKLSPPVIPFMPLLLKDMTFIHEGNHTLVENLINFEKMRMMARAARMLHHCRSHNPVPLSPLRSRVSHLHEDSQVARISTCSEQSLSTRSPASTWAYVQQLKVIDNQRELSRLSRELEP

In experiment [13] the target is Rap guanine nucleotide exchange factor 4 (Homo sapiens) (UniProt Q8WZA2). Put plainly: Confirmatory qHTS for antagonist of cAMP-regulated guanine nucleotide exchange factor 4 (EPAC2) (AID 1645885). Also: % is scaled to controls: 0 for no effect and ±100 for the full control effect; nearly all actives have a fitted effect of over 25% in size.
Rap guanine nucleotide exchange factor 4 (Homo sapiens), sequence (Q8WZA2 whole entry, looked up): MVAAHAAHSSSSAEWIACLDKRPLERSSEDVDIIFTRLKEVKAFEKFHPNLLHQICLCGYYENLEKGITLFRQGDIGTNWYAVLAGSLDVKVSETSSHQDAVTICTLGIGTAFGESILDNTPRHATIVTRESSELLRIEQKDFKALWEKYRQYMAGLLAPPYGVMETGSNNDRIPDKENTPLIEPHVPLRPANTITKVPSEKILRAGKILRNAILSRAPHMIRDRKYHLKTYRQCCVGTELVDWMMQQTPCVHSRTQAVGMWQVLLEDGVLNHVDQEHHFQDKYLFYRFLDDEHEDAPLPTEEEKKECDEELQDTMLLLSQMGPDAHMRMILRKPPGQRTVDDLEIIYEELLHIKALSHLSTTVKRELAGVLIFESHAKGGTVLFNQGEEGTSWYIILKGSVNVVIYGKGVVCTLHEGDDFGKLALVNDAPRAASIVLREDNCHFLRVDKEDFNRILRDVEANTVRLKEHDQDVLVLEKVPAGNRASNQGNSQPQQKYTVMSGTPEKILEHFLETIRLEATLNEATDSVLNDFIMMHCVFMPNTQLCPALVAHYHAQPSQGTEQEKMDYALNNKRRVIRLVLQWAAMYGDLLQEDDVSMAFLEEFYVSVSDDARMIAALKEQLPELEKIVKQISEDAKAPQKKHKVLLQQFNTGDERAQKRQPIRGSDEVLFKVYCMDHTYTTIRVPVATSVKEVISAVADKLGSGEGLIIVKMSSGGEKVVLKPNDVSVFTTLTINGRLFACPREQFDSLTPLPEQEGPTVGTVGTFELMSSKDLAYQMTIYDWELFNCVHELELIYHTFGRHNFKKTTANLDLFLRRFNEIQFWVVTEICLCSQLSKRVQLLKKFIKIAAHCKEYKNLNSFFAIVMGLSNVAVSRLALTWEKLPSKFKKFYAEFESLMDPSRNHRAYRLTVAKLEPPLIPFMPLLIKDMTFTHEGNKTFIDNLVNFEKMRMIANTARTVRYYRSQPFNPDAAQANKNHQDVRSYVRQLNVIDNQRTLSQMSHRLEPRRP
Experiment [14] addresses 3',5'-cyclic-AMP phosphodiesterase 4B (Homo sapiens) (UniProt Q07343). Put plainly: qHTS Assay for Inhibitors of PDE-IV (AID 607; active = well fitted activation curve with a large enough effect in the main read-out, with a control signal flat, not every such curve was filed as active; also: % of control where 0% means no effect). In short, it runs like this:
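HEK293 ACTOne cells with CNG channel (1000/well), endogenous PDE4; membrane potential dye, compounds up to 22.9 uM final. Fluorescence Ex 535/Em 590; RO 20-1724 (100 uM final) as reference.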

Experiment [15] has as its target Rap guanine nucleotide exchange factor 3 (Homo sapiens) (UniProt O95398). Put plainly: Confirmatory qHTS for agonist of cAMP-regulated guanine nucleotide exchange factor 3 (EPAC1) (AID 1645881).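 Also: EPAC1 catalysed release of BODIPY-GDP from Rap1B seen as fluorescence loss; 100% = effect of cAMP agonist control; nearly all actives have a fitted effect of over 75% in size.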
The target in experiment [16] is Rap guanine nucleotide exchange factor 4 (Homo sapiens) (UniProt Q8WZA2). Briefly: Confirmatory qHTS for agonist of cAMP-regulated guanine nucleotide exchange factor 4 (EPAC2) (AID 1645884).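 Also: nucleotide exchange releases bodipy-GDP from Rap1 and this lowers its fluorescence; nearly all actives have a fitted effect of over 65% in size.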 Also: potency is read from the fitted curve at half-maximal effect.
Experiment [17] addresses Lysosomal acid glucosylceramidase (Homo sapiens) (UniProt P04062). Put plainly: Glucocerebrosidase-p2 (AID 348; in the data active = potency below about 10 µM; also: potency is read from the fitted curve at half-maximal effect). The conditions noted are these: purified GBA, blue fluorogenic substrate, 40 min. Summed up:
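Compounds titrated from 0.6 nM upwards against 0.2 nM enzyme in pH 5.9 citric acid/KH2PO4, taurocholate, tween-20; blue fluorogenic substrate 80 uM, 40 min room temperature, stopped and read Ex 365/Em 440 for AC50.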

Experiment [18] deals with Ubiquitin carboxyl-terminal hydrolase 1 (Homo sapiens) (UniProt O94782). Put plainly: Inhibitors of USP1/UAF1: Pilot qHTS (AID 504865).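 Also: rhodamine fluorescence freed from ubiquitin-rhodamine substrate followed over time; top concentration of the series differs between compounds; % is scaled to controls: 0 for no effect and ±100 for the full control effect; nearly all actives have a fitted effect of over 35% in size.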 In short, it runs like this: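 USP1/UAF1 complex (1nM) preincubated with compound 15 min at room temperature, then Ub-Rho substrate (150nM final) added. Fluorescence read kinetically at 480/540 nm, 6 reads every 60 seconds. Buffer: 50mM HEPES pH 7.8, 0.5mM EDTA, 0.1 mg/ml BSA, 1mM TCEP, 0.01% Tween-20.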

Unmarked numbers belong to inactive results. Records with an inconclusive call do not appear. The source made the active and inactive calls. Unless noted, calls follow the shape of the dose curve; as a rule, active = well fitted curve in the direction sought with a large enough effect; inconclusive = small, poorly fitted or top-dose-only effect, or another doubt; inactive = no such curve, though single readings can be large; an effect the other way counts as inactive or inconclusive.

3',5'-cyclic-AMP phosphodiesterase 4B (Homo sapiens), sequence (Q07343 whole entry, looked up): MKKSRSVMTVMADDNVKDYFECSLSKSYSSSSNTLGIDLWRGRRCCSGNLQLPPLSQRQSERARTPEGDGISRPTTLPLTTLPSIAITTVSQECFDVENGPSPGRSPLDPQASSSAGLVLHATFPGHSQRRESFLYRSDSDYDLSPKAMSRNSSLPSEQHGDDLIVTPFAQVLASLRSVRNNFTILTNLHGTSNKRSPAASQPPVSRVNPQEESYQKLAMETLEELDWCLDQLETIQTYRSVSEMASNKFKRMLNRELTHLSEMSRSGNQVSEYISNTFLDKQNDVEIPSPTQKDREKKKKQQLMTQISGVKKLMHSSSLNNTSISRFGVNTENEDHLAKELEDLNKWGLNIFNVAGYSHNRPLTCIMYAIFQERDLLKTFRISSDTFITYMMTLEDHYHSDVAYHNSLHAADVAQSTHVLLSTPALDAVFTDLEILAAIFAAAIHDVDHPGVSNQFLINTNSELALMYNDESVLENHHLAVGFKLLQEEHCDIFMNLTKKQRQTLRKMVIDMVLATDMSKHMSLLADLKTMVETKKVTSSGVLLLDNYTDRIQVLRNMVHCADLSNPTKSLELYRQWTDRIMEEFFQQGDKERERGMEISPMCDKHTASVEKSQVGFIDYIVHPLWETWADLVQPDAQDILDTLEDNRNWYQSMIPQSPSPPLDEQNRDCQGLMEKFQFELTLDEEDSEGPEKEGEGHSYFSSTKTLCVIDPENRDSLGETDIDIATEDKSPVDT
Lysosomal acid glucosylceramidase (Homo sapiens), sequence (P04062 whole entry, looked up): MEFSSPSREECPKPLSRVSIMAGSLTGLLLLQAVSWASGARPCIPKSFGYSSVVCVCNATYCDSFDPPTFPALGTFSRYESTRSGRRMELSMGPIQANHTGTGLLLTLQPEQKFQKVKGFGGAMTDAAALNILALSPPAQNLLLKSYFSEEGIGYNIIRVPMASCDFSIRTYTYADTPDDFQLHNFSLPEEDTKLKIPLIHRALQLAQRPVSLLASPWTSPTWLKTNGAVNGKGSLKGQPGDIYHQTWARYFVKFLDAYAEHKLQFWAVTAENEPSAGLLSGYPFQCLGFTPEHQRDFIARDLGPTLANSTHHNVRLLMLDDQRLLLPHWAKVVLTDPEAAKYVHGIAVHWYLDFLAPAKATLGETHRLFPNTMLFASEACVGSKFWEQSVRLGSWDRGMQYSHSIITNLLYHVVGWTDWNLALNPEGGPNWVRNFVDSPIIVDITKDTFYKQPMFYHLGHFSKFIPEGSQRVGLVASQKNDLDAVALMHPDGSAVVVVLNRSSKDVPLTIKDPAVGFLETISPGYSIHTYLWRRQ

For `c1ccc(CNc2ccnc(-c3ccc4c(c3)OCO4)n2)cc1`, the activity change, negative = inhibition in experiment [1] was -19.4%; in experiment [3], 15.5%. In addition, the Potency in experiment [2] was 0.398 µM (active); in experiment [5] it was more than 46 µM; in experiment [6], more than 46 µM; in experiment [8], 0.794 µM (active). In addition, in experiment [4], the activity, negative = inhibition is -18.3%. In addition, the Potency result in experiment [7], in [9], in experiment [10], in experiment [12] and in experiment [13] was “inactive” throughout. For the same compound, the result in experiment [11] was inactive.

Regarding `N#C/C(=C\c1ccc(O)c(O)c1)C(=O)OCCc1cccs1`, the Potency in [5] is more than 46 µM; in experiment [6], more than 46 µM; in [12] it was 12.5 µM (active). Moreover, the Potency entry in experiment [14], in experiment [9], in experiment [15] and in [16] was “inactive” each time. The result in experiment [11] was inactive.

Consider `O=c1c(-c2cc(F)cc(F)c2)nc2cnc(N3CCOCC3)nc2n1-c1ccccc1`, for which the Potency in experiment [17] was more than 11.4 µM; in [2], 5.01 µM (active); in experiment [5] it was more than 9.22 µM; in experiment [6], more than 46 µM. In addition, the Potency entry in experiment [7], in [12] and in [13] was “inactive” throughout. Besides, the outcome in experiment [11] was inactive.

`COC(=O)N1CCC2(CC1)CCN(c1cccc(-c3ccccc3)c1)CC2`: the Potency in [17] was more than 11.4 µM. Also, the activity change, negative = inhibition in experiment [1] is -18.3%. Further, the Potency result in [2], in [7], in experiment [14], in experiment [8], in experiment [12] and in experiment [15] was “inactive” each time. In experiment [16], the Potency result was “inactive”. For the same compound, the activity, negative = inhibition in experiment [4] is 13%. Also, the result in [11] was inactive.

In the case of `COC(=O)N1CCC2(CCCN(c3cccc(-c4ccccc4)c3)C2)CC1`, the Potency is more than 11.4 µM in experiment [17] and more than 46 µM in [6]. The activity change, negative = inhibition in experiment [1] was 3.74%. Also, in experiment [4], the activity, negative = inhibition is -6.31%. Moreover, the Potency entry in experiment [7], in [12], in experiment [15], in experiment [16] and in experiment [13] was “inactive” throughout. Besides, the outcome in experiment [11] was inactive.

Regarding `Cn1cc(-c2nc3cnc(N4CCOCC4)nc3n(CCC#N)c2=O)c2ccccc21`, the Potency in experiment [17] is more than 11.4 µM; in experiment [5], more than 9.22 µM; in [6] it was more than 46 µM. Also, the activity change, negative = inhibition in experiment [1] is -11.7%; in experiment [3], -7.6%. In addition, the activity, negative = inhibition in [4] was -5.04%. The Potency result in [7], in experiment [14], in [9], in [18], in experiment [12] and in [13] was “inactive” each time. Besides, the outcome in experiment [11] was inactive.

On to `CN(C)c1ncc2nc(-c3cccs3)c(=O)n(C3CC3)c2n1`, for which the Potency is more than 11.4 µM in experiment [17], more than 9.22 µM in experiment [5], more than 46 µM in experiment [6] and 19.9 µM (active) in [16]. Further, the activity change, negative = inhibition in experiment [1] was 6.37%; in experiment [3], 19.8%. In addition, the result in experiment [11] was inactive. The Potency entry in experiment [12] and in experiment [13] was “inactive” in each case.

Consider `COc1cccc(Cn2c(=O)c(-c3cccs3)nc3cnc(Nc4cccc(OC)c4)nc32)c1`, for which the Potency in experiment [17] is more than 11.4 µM; in [2] it was 2.51 µM (active); in [5] it was more than 9.22 µM; in [6], more than 46 µM. Besides, the activity change, negative = inhibition in experiment [1] was -17.2%. Moreover, the activity, negative = inhibition in experiment [4] is 26.3%. For the same compound, the Potency entry in experiment [7], in [9], in experiment [12] and in [13] was “inactive” in each case. The result in experiment [11] was inactive.
